According to PMC7862700, “An all-to-all approach to the identification of sequence-specific readers for epigenetic DNA modifications on cytosine”:

What was measured:
Experiment in all cases: DAPPL (digital affinity profiling via proximity ligation, sequencing); 10 mM Tris-HCl pH 7.5, 50 mM NaCl, 1 mM DTT, 4% glycerol, room temperature, 30 min; GST-TFs on glutathione beads, 16-mer random dsDNA library, 0.1% formaldehyde crosslink after washing; high values mean tight binding
[1] = target: T1, FEV (Homo sapiens, UniProt Q99581 1-238); details: protein: recombinant; tags: N-terminal GST; dsDNA, one strand shown
T1 sequence: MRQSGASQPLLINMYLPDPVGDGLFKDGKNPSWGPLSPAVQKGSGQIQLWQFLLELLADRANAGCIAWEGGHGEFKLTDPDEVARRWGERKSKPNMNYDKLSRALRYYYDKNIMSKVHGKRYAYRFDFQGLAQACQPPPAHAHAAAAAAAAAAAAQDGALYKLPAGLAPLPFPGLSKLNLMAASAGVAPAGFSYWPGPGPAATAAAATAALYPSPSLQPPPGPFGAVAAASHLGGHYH
Method in brief: (§1)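 Binding signal is each hexamer's read frequency for a factor divided by its frequency in the tag-only sample. The factors were GST-fused human transcription factors from yeast, captured on glutathione beads, DNA-barcoded and pooled with that sample. Pools were incubated with 200 nmole of a random double-stranded 16-mer DNA library in Tris/NaCl/DTT/glycerol buffer at room temperature for 30 min, then washed, crosslinked with 0.1% formaldehyde, proximity-ligated with BsaI/T4 ligase (1 h, 37 °C), PCR-amplified and sequenced on an Illumina NextSeq500.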

[2] = target: ETV5 (Homo sapiens, UniProt P41161 1-510); details: protein: recombinant; tags: N-terminal GST; dsDNA, one strand shown
Chain of ETV5 (P41161 whole entry): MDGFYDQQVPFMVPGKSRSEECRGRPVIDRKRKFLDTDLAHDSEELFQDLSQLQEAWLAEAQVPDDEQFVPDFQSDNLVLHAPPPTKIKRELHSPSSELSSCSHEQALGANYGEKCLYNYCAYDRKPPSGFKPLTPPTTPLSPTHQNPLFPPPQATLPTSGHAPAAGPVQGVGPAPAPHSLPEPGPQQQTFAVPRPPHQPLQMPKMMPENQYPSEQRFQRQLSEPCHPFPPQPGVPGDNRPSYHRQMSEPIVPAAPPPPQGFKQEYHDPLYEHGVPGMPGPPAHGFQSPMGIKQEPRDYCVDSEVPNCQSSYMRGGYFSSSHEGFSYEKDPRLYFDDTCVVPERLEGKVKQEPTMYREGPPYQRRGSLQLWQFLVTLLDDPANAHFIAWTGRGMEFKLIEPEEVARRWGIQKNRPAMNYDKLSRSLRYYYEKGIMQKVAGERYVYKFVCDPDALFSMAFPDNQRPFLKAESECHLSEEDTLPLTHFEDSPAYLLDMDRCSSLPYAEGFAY
Method in brief: as §1

[3] = target: HSF1 (Homo sapiens, UniProt Q00613 1-529); details: protein: recombinant; tags: N-terminal GST; chain copies: 3; dsDNA, one strand shown
Chain of HSF1 (Q00613 whole entry): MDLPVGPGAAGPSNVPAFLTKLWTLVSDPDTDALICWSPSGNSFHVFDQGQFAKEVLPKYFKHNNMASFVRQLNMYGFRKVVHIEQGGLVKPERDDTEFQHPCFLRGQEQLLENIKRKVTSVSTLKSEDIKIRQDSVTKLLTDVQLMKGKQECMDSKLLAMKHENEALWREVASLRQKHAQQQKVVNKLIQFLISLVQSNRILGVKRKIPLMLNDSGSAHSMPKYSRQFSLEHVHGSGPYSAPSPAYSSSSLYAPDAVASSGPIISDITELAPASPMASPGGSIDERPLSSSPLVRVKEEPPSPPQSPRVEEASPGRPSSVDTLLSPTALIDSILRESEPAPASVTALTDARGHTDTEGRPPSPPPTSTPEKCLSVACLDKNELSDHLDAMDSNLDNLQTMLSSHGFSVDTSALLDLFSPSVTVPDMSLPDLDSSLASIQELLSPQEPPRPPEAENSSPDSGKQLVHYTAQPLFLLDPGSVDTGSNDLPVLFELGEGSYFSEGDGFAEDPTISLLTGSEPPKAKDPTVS
Method in brief: as §1

[4] = target: ELF4 (Homo sapiens, UniProt Q99607 1-663); details: protein: recombinant; tags: N-terminal GST; dsDNA, one strand shown
Chain of ELF4 (Q99607 whole entry): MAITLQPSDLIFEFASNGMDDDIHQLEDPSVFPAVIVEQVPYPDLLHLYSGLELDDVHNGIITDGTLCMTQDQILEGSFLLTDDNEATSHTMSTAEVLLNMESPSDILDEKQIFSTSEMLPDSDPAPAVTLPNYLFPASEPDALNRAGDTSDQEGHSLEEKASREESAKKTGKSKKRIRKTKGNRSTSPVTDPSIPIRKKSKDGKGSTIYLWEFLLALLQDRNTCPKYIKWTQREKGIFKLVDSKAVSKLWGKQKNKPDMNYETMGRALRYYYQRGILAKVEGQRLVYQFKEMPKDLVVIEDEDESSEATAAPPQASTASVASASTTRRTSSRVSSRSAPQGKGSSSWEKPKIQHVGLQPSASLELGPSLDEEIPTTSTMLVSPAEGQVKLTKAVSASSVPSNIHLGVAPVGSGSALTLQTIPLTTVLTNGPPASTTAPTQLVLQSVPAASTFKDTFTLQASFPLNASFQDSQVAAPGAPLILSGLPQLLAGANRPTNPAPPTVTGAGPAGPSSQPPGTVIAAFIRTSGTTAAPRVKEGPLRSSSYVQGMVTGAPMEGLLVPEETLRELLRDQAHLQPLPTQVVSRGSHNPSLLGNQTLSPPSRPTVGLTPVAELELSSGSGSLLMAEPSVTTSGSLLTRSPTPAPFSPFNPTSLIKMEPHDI
Method in brief: as §1

[5] = target: T2, ELK4 (Homo sapiens, UniProt P28324-2 1-405); details: protein: recombinant; tags: N-terminal GST; dsDNA, one strand shown
T2 sequence: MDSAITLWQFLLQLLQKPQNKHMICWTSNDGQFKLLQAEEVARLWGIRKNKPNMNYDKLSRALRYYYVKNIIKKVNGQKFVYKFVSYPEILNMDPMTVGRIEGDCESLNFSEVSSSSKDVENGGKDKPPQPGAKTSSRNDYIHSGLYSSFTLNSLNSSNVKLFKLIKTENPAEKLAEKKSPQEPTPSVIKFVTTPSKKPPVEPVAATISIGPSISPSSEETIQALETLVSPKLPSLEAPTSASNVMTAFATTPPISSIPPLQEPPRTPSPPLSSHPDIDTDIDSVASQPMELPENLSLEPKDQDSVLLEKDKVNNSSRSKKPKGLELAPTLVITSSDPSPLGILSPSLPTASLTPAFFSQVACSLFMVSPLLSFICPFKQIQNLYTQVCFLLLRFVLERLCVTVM
Method in brief: as §1

[6] = target: T3, ETV2 (Homo sapiens, UniProt O00321 1-342); details: protein: recombinant; tags: N-terminal GST; dsDNA, one strand shown
T3 sequence: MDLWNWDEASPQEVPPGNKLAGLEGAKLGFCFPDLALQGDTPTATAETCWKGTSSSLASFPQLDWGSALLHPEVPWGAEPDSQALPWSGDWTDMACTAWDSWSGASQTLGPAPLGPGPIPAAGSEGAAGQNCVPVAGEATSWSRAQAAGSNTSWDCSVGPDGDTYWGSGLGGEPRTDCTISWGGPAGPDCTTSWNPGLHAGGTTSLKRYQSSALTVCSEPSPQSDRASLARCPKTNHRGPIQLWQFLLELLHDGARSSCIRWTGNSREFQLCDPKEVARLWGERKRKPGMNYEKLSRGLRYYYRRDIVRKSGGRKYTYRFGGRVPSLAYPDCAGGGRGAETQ
Method in brief: as §1

[7] = target: T4, ELF3 (Homo sapiens, UniProt P78545 1-371); details: protein: recombinant; tags: N-terminal GST; dsDNA, one strand shown
T4 sequence: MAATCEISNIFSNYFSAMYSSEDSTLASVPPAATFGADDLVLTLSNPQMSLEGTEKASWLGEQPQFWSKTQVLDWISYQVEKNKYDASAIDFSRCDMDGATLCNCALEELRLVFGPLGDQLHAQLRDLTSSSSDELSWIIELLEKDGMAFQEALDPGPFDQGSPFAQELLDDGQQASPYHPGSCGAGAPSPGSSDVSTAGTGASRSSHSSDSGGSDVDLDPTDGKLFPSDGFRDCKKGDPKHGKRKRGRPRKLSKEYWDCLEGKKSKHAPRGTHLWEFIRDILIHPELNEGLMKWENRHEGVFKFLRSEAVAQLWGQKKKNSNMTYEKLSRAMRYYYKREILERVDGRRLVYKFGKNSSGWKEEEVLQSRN
Method in brief: as §1

[8] = target: CRX (Homo sapiens, UniProt O43186 1-299); details: protein: recombinant; tags: N-terminal GST; dsDNA, one strand shown
Chain of CRX (O43186 whole entry): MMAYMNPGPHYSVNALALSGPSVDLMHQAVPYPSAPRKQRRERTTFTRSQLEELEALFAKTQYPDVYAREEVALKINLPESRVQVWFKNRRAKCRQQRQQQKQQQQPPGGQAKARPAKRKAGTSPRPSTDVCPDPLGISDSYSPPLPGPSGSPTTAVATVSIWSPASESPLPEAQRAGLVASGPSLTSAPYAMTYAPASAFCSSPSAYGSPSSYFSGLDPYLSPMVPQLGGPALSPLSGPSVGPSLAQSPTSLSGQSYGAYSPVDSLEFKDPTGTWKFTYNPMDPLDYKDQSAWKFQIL
Method in brief: as §1

[9] = target: ETV1 (Homo sapiens, UniProt P50549 1-477); details: protein: recombinant; tags: N-terminal GST; dsDNA, one strand shown
Chain of ETV1 (P50549 whole entry): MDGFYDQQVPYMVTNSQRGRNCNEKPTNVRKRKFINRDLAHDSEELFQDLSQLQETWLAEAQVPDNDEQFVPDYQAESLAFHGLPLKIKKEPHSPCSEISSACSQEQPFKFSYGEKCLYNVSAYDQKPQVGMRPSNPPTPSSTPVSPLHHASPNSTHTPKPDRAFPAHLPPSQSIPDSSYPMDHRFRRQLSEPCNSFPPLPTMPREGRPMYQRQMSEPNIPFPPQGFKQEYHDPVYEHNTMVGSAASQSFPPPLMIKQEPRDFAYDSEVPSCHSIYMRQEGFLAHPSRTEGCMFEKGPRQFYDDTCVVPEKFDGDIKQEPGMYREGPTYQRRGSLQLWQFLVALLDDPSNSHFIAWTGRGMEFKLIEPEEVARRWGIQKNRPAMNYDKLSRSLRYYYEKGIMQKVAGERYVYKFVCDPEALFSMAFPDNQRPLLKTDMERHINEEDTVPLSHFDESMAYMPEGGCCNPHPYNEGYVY
Method in brief: as §1

[10] = target: T5, ERF (Homo sapiens, UniProt P50548 1-548); details: protein: recombinant; tags: N-terminal GST; dsDNA, one strand shown
T5 sequence: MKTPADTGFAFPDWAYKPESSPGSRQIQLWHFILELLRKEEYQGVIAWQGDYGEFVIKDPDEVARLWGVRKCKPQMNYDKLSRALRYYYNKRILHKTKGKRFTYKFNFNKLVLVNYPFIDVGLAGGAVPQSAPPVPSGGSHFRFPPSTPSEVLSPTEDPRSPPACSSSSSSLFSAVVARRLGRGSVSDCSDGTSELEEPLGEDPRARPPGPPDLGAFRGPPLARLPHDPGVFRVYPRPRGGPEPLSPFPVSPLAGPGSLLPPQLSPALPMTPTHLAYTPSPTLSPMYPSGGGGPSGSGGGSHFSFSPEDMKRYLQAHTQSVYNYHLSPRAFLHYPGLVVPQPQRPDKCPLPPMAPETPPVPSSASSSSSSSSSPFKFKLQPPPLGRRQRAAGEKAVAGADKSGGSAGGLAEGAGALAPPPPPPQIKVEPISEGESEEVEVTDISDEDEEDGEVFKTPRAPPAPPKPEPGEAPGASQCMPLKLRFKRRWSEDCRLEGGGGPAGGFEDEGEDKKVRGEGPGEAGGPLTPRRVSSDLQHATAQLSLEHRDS
Method in brief: as §1

[11] = target: T6, ETV3L (Homo sapiens, UniProt Q6ZN32 1-361); details: protein: recombinant; tags: N-terminal GST; dsDNA, one strand shown
T6 sequence: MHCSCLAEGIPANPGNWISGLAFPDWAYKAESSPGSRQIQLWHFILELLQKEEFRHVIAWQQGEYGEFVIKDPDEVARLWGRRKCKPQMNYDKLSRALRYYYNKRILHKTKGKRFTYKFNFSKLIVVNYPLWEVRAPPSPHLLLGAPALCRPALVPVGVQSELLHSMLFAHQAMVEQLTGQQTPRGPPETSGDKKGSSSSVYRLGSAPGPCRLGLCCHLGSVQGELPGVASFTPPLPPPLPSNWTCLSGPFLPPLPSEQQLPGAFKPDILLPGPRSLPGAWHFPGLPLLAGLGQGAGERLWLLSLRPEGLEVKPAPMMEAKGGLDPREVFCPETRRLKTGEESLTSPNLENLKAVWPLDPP
Method in brief: as §1

[12] = target: T7, ETS2 (Homo sapiens, UniProt P15036 1-469); details: protein: recombinant; tags: N-terminal GST; dsDNA, one strand shown
T7 sequence: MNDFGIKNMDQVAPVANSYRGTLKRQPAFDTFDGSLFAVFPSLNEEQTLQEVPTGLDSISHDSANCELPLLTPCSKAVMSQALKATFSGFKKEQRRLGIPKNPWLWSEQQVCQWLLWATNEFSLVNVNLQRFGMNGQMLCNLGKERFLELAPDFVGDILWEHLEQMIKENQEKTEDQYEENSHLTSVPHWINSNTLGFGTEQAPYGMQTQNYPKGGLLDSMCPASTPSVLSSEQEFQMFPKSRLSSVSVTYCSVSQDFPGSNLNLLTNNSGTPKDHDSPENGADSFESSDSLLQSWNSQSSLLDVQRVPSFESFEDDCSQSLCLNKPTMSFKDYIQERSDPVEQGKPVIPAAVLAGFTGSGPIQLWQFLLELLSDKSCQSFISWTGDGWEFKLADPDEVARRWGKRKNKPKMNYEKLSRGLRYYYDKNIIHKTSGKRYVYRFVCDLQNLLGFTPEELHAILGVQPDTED
Method in brief: as §1

[13] = target: T8, SPDEF (Homo sapiens, UniProt O95238 1-335); details: protein: recombinant; tags: N-terminal GST; dsDNA, one strand shown
T8 sequence: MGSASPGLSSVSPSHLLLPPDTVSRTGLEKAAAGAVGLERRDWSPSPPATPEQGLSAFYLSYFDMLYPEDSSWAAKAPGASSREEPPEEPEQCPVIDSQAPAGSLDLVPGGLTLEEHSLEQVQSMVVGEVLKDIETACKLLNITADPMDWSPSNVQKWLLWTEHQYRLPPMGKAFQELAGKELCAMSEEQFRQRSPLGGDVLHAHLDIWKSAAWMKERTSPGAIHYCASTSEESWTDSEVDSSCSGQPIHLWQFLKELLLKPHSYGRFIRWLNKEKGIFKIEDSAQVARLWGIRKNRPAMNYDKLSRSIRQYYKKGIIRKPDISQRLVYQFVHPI
Method in brief: as §1

[14] = target: T9, ETV7 (Homo sapiens, UniProt Q9Y603 1-341); details: protein: recombinant; tags: N-terminal GST; dsDNA, one strand shown
T9 sequence: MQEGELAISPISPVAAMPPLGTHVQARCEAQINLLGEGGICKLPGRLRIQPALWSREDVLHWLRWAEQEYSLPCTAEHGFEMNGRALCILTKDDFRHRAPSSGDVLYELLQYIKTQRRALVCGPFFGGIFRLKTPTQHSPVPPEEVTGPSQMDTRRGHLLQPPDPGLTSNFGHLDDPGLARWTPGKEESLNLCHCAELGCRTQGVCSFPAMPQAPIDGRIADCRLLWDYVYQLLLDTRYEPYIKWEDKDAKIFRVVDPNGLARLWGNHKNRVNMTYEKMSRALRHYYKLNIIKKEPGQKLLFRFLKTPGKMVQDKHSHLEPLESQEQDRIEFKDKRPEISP
Method in brief: as §1

[15] = target: T10, ELF5 (Homo sapiens, UniProt Q9UKW6-2 1-255); details: protein: recombinant; tags: N-terminal GST; dsDNA, one strand shown
T10 sequence: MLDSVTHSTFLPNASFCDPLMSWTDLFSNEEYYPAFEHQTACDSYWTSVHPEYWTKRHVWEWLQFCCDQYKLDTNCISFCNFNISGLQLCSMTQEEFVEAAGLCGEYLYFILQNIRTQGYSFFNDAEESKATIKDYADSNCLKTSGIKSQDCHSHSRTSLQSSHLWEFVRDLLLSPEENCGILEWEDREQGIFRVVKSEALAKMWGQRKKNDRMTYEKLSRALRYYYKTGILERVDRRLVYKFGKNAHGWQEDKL
Method in brief: as §1

[16] = target: T11, ETV3 (Homo sapiens, UniProt P41162-2 1-143); details: protein: recombinant; tags: N-terminal GST; dsDNA, one strand shown
T11 sequence: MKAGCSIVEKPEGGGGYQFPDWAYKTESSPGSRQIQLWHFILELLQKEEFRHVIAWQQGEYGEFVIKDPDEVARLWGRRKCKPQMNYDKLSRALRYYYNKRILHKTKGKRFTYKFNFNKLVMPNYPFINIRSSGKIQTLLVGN
Method in brief: as §1

[17] = target: ETV6 (Homo sapiens, UniProt P41212 1-452); details: protein: recombinant; tags: N-terminal GST; dsDNA, one strand shown
Chain of ETV6 (P41212 whole entry): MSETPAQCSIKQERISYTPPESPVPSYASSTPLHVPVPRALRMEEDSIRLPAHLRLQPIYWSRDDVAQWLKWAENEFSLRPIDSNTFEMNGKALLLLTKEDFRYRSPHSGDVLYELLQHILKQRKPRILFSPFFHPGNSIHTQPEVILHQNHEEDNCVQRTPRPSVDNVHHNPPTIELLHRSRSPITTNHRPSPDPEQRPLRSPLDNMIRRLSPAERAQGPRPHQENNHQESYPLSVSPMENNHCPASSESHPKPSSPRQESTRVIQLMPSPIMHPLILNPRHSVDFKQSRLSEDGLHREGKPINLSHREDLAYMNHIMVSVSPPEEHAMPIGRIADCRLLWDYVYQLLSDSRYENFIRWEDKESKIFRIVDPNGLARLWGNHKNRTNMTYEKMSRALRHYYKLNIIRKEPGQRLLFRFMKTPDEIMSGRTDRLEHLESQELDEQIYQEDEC
Method in brief: as §1

Sequence	binding signal [1]	binding signal [2]	binding signal [3]	binding signal [4]	binding signal [5]	binding signal [6]	binding signal [7]	binding signal [8]	binding signal [9]	binding signal [10]	binding signal [11]	binding signal [12]	binding signal [13]	binding signal [14]	binding signal [15]	binding signal [16]	binding signal [17]
AAGCTC	1.14 fold enrichment (6-mer frequency, TF over GST control)	1.16 fold enrichment (6-mer frequency, TF over GST control)	1.42 fold enrichment (6-mer frequency, TF over GST control)	1.21 fold enrichment (6-mer frequency, TF over GST control)	1.2 fold enrichment (6-mer frequency, TF over GST control)	1.15 fold enrichment (6-mer frequency, TF over GST control)	1.2 fold enrichment (6-mer frequency, TF over GST control)	1.68 fold enrichment (6-mer frequency, TF over GST control)	1.22 fold enrichment (6-mer frequency, TF over GST control)	1.2 fold enrichment (6-mer frequency, TF over GST control)	1.2 fold enrichment (6-mer frequency, TF over GST control)	1.13 fold enrichment (6-mer frequency, TF over GST control)	1.06 fold enrichment (6-mer frequency, TF over GST control)	1.08 fold enrichment (6-mer frequency, TF over GST control)	1.07 fold enrichment (6-mer frequency, TF over GST control)	1.18 fold enrichment (6-mer frequency, TF over GST control)	1.23 fold enrichment (6-mer frequency, TF over GST control)
AACCAT	1.15 fold enrichment (6-mer frequency, TF over GST control)	1.15 fold enrichment (6-mer frequency, TF over GST control)	1.15 fold enrichment (6-mer frequency, TF over GST control)	1.15 fold enrichment (6-mer frequency, TF over GST control)	1.21 fold enrichment (6-mer frequency, TF over GST control)	1.2 fold enrichment (6-mer frequency, TF over GST control)	1.1 fold enrichment (6-mer frequency, TF over GST control)	1.05 fold enrichment (6-mer frequency, TF over GST control)	1.06 fold enrichment (6-mer frequency, TF over GST control)	1.07 fold enrichment (6-mer frequency, TF over GST control)	1.16 fold enrichment (6-mer frequency, TF over GST control)	1.12 fold enrichment (6-mer frequency, TF over GST control)	1.11 fold enrichment (6-mer frequency, TF over GST control)	1.15 fold enrichment (6-mer frequency, TF over GST control)	1.08 fold enrichment (6-mer frequency, TF over GST control)	1.16 fold enrichment (6-mer frequency, TF over GST control)	1.13 fold enrichment (6-mer frequency, TF over GST control)
